The text below walks through data of PubChem BioAssay (NCATS).

What all share (experiment): qHTS profiling for inhibitors of Plasmodium falciparum proliferation (AID 504749); note: nearly all actives have a fitted effect of over 60% in size
Holding throughout (conditions): P. falciparum in erythrocytes, SYBR Green DNA, 72 h; series mostly up to 28.7 µM
(In qHTS, concentration-response curves come from the screen itself.)

One assay relates to 3D7. The gist of the method:
(§1)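 In a 72 h erythrocytic culture (37 C, humidified, 5% CO2) at 2.5% hematocrit and 0.3% starting parasitemia, compounds were tested; SYBR Green I in detergent lysis buffer stained parasite DNA overnight.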

For a further assay, the system named is ATS189. The method, boiled down: as §1
Another assay deals with CP185. The gist of the method:
as §1

For another assay, the system named is CP192. The gist of the method: as §1
The subject of a further assay is CP194. The method, boiled down:
as §1

The test system of a further assay is CP201. The method, boiled down: as §1
A further assay concerns CP238. The gist of the method: as §1
Another assay relates to CP247. The method, boiled down: as §1
The next assay deals with CP262. The method, boiled down: as §1
Another assay concerns CP265. The method, boiled down: as §1
The subject of another assay is CP291. The gist of the method: as §1
The test system of the next assay is CP335. The gist of the method:
as §1

For a further assay, the system named is DIV30. The gist of the method:
as §1

The test system of a further assay is Dd2. The method, boiled down:
as §1

The test system of a further assay is ECU. The method, boiled down: as §1
The next assay has as its system GB4. The method, boiled down:
as §1

The test system of the next assay is HB3. The method, boiled down:
as §1

A further assay deals with P94_40. The method, boiled down:
as §1

The next assay deals with PAD. The method, boiled down:
as §1

Another assay has as its system TAB113. The method, boiled down:
as §1

Each structure is given as a SMILES string. Inconclusive results are not listed. Active and inactive are the calls of the source. Calls come from the whole dose curve; as a rule, active = well fitted inhibition curve with a large enough effect; inconclusive = small, poorly fitted or top-dose-only effect; inactive = flat fitted curve, though single readings scatter.
Potency is the fitted concentration of half-maximal effect.

For `C[C@@]12C(=O)OC(=O)[C@]1(C)[C@H]1CC[C@@H]2O1`, the Potency was 3.16 µM (active) in the assay on 3D7; 2.82 µM (active) in the assay with ATS189; 2.51 µM (active) in the assay with CP185; 4.55 µM (active) in the assay with CP192; 2.87 µM (active) in the assay with CP194; 3.61 µM (active) with CP201. The Potency in the assay on CP238 is 2.51 µM (active); with CP247, 1.78 µM (active); in the assay on CP262 it was 3.61 µM (active); with CP265, 3.55 µM (active); in the assay with CP291, 3.22 µM (active); in the assay on CP335, 2.56 µM (active). Moreover, the Potency in the assay on DIV30 is 5.73 µM (active); in the assay with Dd2, 4.47 µM (active); in the assay on ECU, 3.55 µM (active); with GB4 it was 4.05 µM (active); in the assay on HB3, 3.55 µM (active); in the assay with P94_40 it was 2.51 µM (active). The Potency with PAD and with TAB113 was 3.98 µM (active) each time.
For `C=C1CCC2[C@](C)(CO)C(O)CC[C@]2(C)C1C/C=C1/C(=O)OCC1O` (stereo not given in full), the Potency entry with 3D7, with ATS189, with CP185, with CP192, in the assay with CP194 and in the assay with CP201 was “inactive” in each case. For the same compound, the Potency result in the assay with CP238, in the assay with CP262, in the assay on CP265, in the assay on CP291, in the assay on CP335 and in the assay on DIV30 was “inactive” each time. In addition, the Potency entry in the assay with Dd2, in the assay on ECU, with GB4, in the assay on HB3, in the assay on P94_40 and with PAD was “inactive” throughout. For the same compound, the Potency entry with TAB113 is “inactive”. In the assay with CP247, the Potency was 11.2 µM (active).
In the case of `CC(/C=C1\SC(=S)N(CC(=O)O)C1=O)=C\c1ccccc1`, the Potency result with 3D7, in the assay on ATS189, in the assay on CP185, in the assay with CP192, in the assay on CP194 and with CP201 was “inactive” each time. Also, the Potency result in the assay on CP238, in the assay with CP247, in the assay with CP262, with CP265, with CP291 and with CP335 was “inactive” in each case. Moreover, the Potency result in the assay with DIV30, in the assay with Dd2, with ECU, with GB4, in the assay on HB3 and with P94_40 was “inactive” each time. Besides, the Potency entry in the assay with PAD and in the assay with TAB113 was “inactive” in each case.
